According to PubChem BioAssay (Tox21):
Inconclusive results are not listed. Unmarked numbers belong to inactive results. The call rests on the fitted dose curve.

Biological target: Peroxisome proliferator-activated receptor gamma (Homo sapiens) (UniProt P37231)
Assay: qHTS assay to identify small molecule antagonists of the peroxisome proliferator-activated receptor gamma (PPARg) signaling pathway (AID 743191); further: nearly all actives have a fitted effect of over 30% in size
Conditions: HEK293H PPARg-UAS-bla, beta-lactamase ratio, antagonist, 17 h; series mostly up to 62.6 µM; ratio activity, negative = inhibition: at the top concentration
Description: U.S. Tox21 Program National Center for Advancing Translational Sciences [NCATS] NIH Chemical Genomics Center [NCGC] U.S. Environmental Protection Agency [EPA] National Institutes of Environmental Health Sciences [NIEHS] National Toxicology Program [NTP] U.S. Food and Drug Administration [FDA] Tox21 Assay Overview: The peroxisome proliferator-activated receptors (PPARs) are lipid-activated transcription factors of the nuclear receptor superfamily with three distinct subtypes namely PPAR alpha, PPAR delta (also called PPAR beta) and PPAR gamma (PPARg). All these subtypes heterodimerize with Retinoid X receptor (RXR) and these heterodimers regulate transcription of various genes. PPAR-gamma receptor (glitazone receptor) is involved in the regulation of glucose and lipid metabolism. To identify the compounds that inhibit PPAR-gamma signaling, GeneBLAzer PPAR gamma UAS-bla HEK293H cell line (Invitrogen, Carlsbad, CA, USA) containing a beta-lactamase reporter gene under control of an Upstream Activator Sequence (UAS) was used to screen the Tox21 compound library.
Tox21 Assay Protocol Summary: PPARg-bla cells were dispensed at 3000 cells/6uL/well in 1536-well black wall/clear bottom plates using a Multidrop Combi (Thermo Fisher Scientific, Waltham, MA) dispenser. After the assay plates were incubated at 37C and 5% CO2 for 5 h, 23 nL of compounds dissolved in DMSO, positive controls or DMSO only was transferred to the assay plate by a Pintool station (Kalypsys, San Diego, CA). The assay plates were incubated at 37C for 17 h. After 1 uL of LiveBLAzerTM B/G FRET substrate was added using a Bioraptr Flying Reagent Dispenser (FRD) workstation (Beckman Coulter, Indianapolis, IN, USA), the plates were incubated at room temperature for 1 h, and fluorescence intensity was measured by an Envision plate reader (PerkinElmer, Shelton, CT).
On the % scale 0 is the no-effect control and ±100 the full control effect.

Chain of Peroxisome proliferator-activated receptor gamma (Homo sapiens) (P37231 whole entry, looked up): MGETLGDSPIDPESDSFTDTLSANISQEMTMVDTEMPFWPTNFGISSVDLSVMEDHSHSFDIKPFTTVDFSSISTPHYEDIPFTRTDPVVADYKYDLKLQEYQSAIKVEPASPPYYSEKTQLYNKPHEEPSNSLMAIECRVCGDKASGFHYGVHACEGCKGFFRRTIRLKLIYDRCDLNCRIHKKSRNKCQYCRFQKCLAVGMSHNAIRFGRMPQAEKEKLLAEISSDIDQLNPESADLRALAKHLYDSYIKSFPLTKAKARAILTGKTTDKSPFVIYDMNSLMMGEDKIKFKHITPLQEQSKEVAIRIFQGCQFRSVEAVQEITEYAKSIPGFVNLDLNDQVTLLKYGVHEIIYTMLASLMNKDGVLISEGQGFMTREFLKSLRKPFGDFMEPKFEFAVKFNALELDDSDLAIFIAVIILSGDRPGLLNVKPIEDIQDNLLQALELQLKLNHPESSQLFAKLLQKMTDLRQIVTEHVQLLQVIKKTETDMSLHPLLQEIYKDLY

Row | SMILES | ratio activity, negative = inhibition
1 | COc1nc(C)nc(NC(=O)NS(=O)(=O)c2ccccc2OCCCl)n1 | 2.62%
2 | CCCNC(C)(C)COC(=O)c1ccccc1 | -9.4%
3 | O=C(Cl)c1cccc([N+](=O)[O-])c1 | -5.77%
4 | CC(C)C(=O)OCC(C)(C)C(O)C(C)C (stereo not given) | -2.2% [at 81.1 µM]
5 | CC1(C)C(=O)N(Cl)C(=O)N1Br | 8.01%
6 | O=Cc1ccc(O)c(O)c1O | 4.34%
7 | OCCN1CCN(CCO)CC1 | 1.54% [at 81.1 µM]
8 | CCCC1CCC(=O)O1 (stereo not given) | 4.67%
9 | ICCc1ccccc1 | 12.8%
10 | CC(C)C(=O)OC/C=C/c1ccccc1 | 9.56%
11 | COC(=O)c1ccc(OC)cc1 | -7.62%
12 | COC(C)CCO (stereo not given) | 14.6%
13 | COc1ccc2nc(NC(=O)Nc3ccccc3)sc2c1 | -2.24%
14 | CCOC(=O)COc1ccc2c(c1)CC(NCC(O)c1cccc(Cl)c1)CC2 (stereo not given) | -10.6%
15 | Cc1c(-c2ccccc2)oc2c(C(=O)OCCN3CCCCC3)cccc2c1=O | -3.44%
16 | C[C@@H](N)C(=O)O | 4.82%
17 | CC1=NN(c2cc(Cl)c(S(=O)(=O)O)cc2Cl)C(=O)C1N=Nc1ccc(S(=O)(=O)O)cc1 (stereo not given) | -11.6%
18 | CCCCNc1ccc(C(=O)OCCN(CC)CC)cc1 | -2.1%
19 | CC(C)(CO)[C@@H](O)C(=O)NCCC(=O)O | 13.4% [at 81.1 µM]
20 | CCN(CC)C(=O)N(CC)CC | -4.99%

Row | SMILES | ratio activity, negative = inhibition
21 | CC1(O)CSC(C)(O)CS1 (stereo not given) | 3.02%
22 | NC(=O)NS(=O)(=O)c1ccc(Cl)cc1 | 5.51%
23 | CS(=O)(=O)c1ccc([C@@H](O)[C@@H](CF)NC(=O)C(Cl)Cl)cc1 | 8.3%
24 | Cc1ccc([N+](=O)[O-])cc1Cl | -2.26% [at 81.1 µM]
25 | CN(C)CCOc1ccccc1Cc1ccccc1 | -15%
26 | CCN1CC(CCN2CCOCC2)C(c2ccccc2)(c2ccccc2)C1=O (stereo not given) | 0.465%
27 | CCOc1ccc(NC(N)=O)cc1 | 0.569%
28 | CCCCCCCCCCCCOCCOS(=O)(=O)O | -4.83%
29 | CCN(CC)CC1CCCCN1CC(=O)N1c2ccccc2C(=O)Nc2cccnc21 (stereo not given) | 0.76%
30 | CCCCNC(=S)NCCCC | -0.929%
31 | CC(C)O | 1.26% [at 81.1 µM]
32 | O=C(O)C(=O)Cc1c[nH]c2ccccc12 | -13.2%
33 | CC(C)(C)c1ccc(OC(=O)c2ccccc2O)cc1 | 1.38%
34 | CC(C)Nc1nc(N)nc(Cl)n1 | 0.461%
35 | Cc1ccc([N+](=O)[O-])c(N)c1 | 4.96%
36 | CC(C)c1ccccc1 | 1.45% [at 81.1 µM]
37 | COc1cc(N)c(Cl)cc1C(=O)NC1CCN(Cc2ccccc2)CC1 | 0.126%
38 | CCCCCCOc1ccc(N)cc1 | -25%
39 | O=Cc1ccc(F)c(Br)c1 | -6.15%
40 | CN1CCN(C2=Nc3cc(F)ccc3Cc3ccccc32)CC1 | -14.7%
